Here are results for eight molecules from PubChem BioAssay (NCI).

Among the test systems are SK-MEL-2 melanoma; EKVX NSCLC; SN12C renal; UO-31 renal; TK-10 renal; CAKI-1 renal; A498 renal; CCRF-CEM leukemia; MOLT-4 leukemia; RPMI-8226 leukemia; OVCAR-8 ovarian; OVCAR-5 ovarian; OVCAR-4 ovarian; SK-OV-3 ovarian; IGROV1 ovarian; OVCAR-3 ovarian; HS 578T breast; NCI/ADR-RES ovarian; ACHN renal; SR leukemia.
Holding throughout (assay): NCI-60 one-dose screen, 48 h (100 = growth as untreated, 0 = no growth, -100 = all killed)
Settings in all cases: 10 µM unless noted

About 83,000 compounds went through this panel and 20% of them were active in at least one assay; those are over-represented in the sample as a whole.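 Cell lines were cultured in 96-well plates, exposed to a single compound concentration, and assessed for percent growth 48 hours later.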 Values without a mark were called inactive. The source made the active and inactive calls. Rule for the calls: active = growth percent below 10; inactive = the rest.

Turning to `CON1C(=O)CC[C@]2(C)[C@H]3CC[C@@H]4C([C@@]5(C)CCC(=O)O5)CC[C@@]4(C)[C@]3(C)CC[C@H]2C1(C)C` (some centres not stated), the growth in the assay on SK-MEL-2 melanoma is 94.6%; in the assay with EKVX NSCLC, 93.3%; in the assay on SN12C renal, 95.2%; in the assay on UO-31 renal, 94.4%; in the assay with TK-10 renal, 97.8%; with CAKI-1 renal, 75.7%. Besides, the growth in the assay with A498 renal was 99.6%; with CCRF-CEM leukemia, 96.9%; in the assay with MOLT-4 leukemia, 90.6%; with RPMI-8226 leukemia it was 98.6%; with OVCAR-8 ovarian it was 102%; in the assay on OVCAR-5 ovarian, 98.4%. Moreover, the growth with OVCAR-4 ovarian is 92.8%; in the assay on SK-OV-3 ovarian, 104%; in the assay with IGROV1 ovarian it was 111%; in the assay on OVCAR-3 ovarian it was 110%; in the assay with HS 578T breast, 101%; with NCI/ADR-RES ovarian, 97.1%.
As for `C=C1C(=O)O[C@H]2[C@H]1CC/C(COC(=O)NCCc1ccc(OC)c(OC)c1)=C\CC[C@@]1(C)O[C@@H]21`, the growth in the assay on SK-MEL-2 melanoma was 83%; in the assay with EKVX NSCLC it was 71.5%; with UO-31 renal, 43%; in the assay on TK-10 renal, 36%; in the assay with ACHN renal it was 8.5% (active); with CAKI-1 renal, 45.2%. Moreover, the growth was 81.3% in the assay with A498 renal; -8.78% (active) in the assay with CCRF-CEM leukemia; 43.6% in the assay with MOLT-4 leukemia; 11.2% with SR leukemia; 28.8% in the assay on RPMI-8226 leukemia; 51% in the assay with OVCAR-8 ovarian. For the same molecule, the growth was 82.8% in the assay with OVCAR-5 ovarian; 49.9% in the assay with OVCAR-4 ovarian; 99.3% with SK-OV-3 ovarian; 55.9% with IGROV1 ovarian; 25.8% in the assay with OVCAR-3 ovarian; 91.1% with HS 578T breast. Moreover, the growth in the assay with NCI/ADR-RES ovarian was 103%.
For `CN1CCN(c2nc(NCCCNc3ccnc4cc(Cl)ccc34)c3ccccc3n2)CC1`, the growth in the assay with SK-MEL-2 melanoma was 80.7%; in the assay on EKVX NSCLC, 77.3%; in the assay on SN12C renal, 57.2%; in the assay with UO-31 renal it was 37.3%; in the assay on TK-10 renal it was 116%; with A498 renal it was 72.1%. Besides, the growth is 18.6% with CCRF-CEM leukemia; 18.6% in the assay with MOLT-4 leukemia; -25.3% (active) in the assay with SR leukemia; 8.13% (active) with RPMI-8226 leukemia; 38.8% with OVCAR-8 ovarian; 84.8% in the assay with OVCAR-5 ovarian. Besides, the growth in the assay on OVCAR-4 ovarian is 59.8%; in the assay with SK-OV-3 ovarian, 66.6%; in the assay on IGROV1 ovarian, 70.7%; in the assay on OVCAR-3 ovarian, 75.8%; in the assay with HS 578T breast, 79.5%; in the assay with NCI/ADR-RES ovarian, 96.3%.
Consider `CCCCC/C(C=C(C#N)C#N)=C/c1ccccc1`, for which the growth with SK-MEL-2 melanoma is 82.4%; with EKVX NSCLC it was 106%; in the assay with SN12C renal it was 81.1%; in the assay with UO-31 renal, 34.7%; with TK-10 renal, 105%; in the assay with CAKI-1 renal, 81.4%. Besides, the growth in the assay on A498 renal is 112%; in the assay with CCRF-CEM leukemia, 13.9%; with MOLT-4 leukemia, 13.4%; in the assay with SR leukemia, 7.75% (active); in the assay with RPMI-8226 leukemia, -14.1% (active); in the assay with OVCAR-8 ovarian it was 12.3%. Moreover, the growth in the assay on OVCAR-5 ovarian is 113%; in the assay on OVCAR-4 ovarian, 86.4%; in the assay with NCI/ADR-RES ovarian, 65%.
As to `COc1ccc(/C=C/c2nc(-c3n[nH]c(=O)n3-c3ccccc3)c3ccccc3n2)cc1`, the growth is 99.2% in the assay on SK-MEL-2 melanoma; 94.6% with EKVX NSCLC; 91.5% in the assay on SN12C renal; 79.8% with UO-31 renal; 108% with TK-10 renal; 84% in the assay on CAKI-1 renal. Moreover, the growth is 90% with CCRF-CEM leukemia; 95% in the assay with MOLT-4 leukemia; 92.6% in the assay with SR leukemia; 89.6% with RPMI-8226 leukemia; 98.9% in the assay with OVCAR-8 ovarian; 96.1% in the assay with OVCAR-5 ovarian. Moreover, the growth in the assay with OVCAR-4 ovarian is 91.4%; with SK-OV-3 ovarian, 94.8%; in the assay on IGROV1 ovarian, 99.1%; in the assay with OVCAR-3 ovarian it was 101%; with HS 578T breast, 100%; in the assay with NCI/ADR-RES ovarian, 100%.
Consider `CCCc1cc(=O)n2c(C(=O)Nc3cccc(C(=O)OCC)c3)c(C(=O)Nc3ccc(F)cc3)sc2n1`, for which the growth in the assay with SK-MEL-2 melanoma was 63.4% [30 µM]; with EKVX NSCLC, 92.8% [30 µM]; in the assay on SN12C renal, 28.8% [30 µM]; with UO-31 renal it was 15.7% [30 µM]; in the assay with TK-10 renal, 45% [30 µM]; in the assay with CAKI-1 renal, 17.3% [30 µM]. Also, the growth was 8.74% [30 µM] (active) in the assay on A498 renal; 40.9% [30 µM] with CCRF-CEM leukemia; 127% [30 µM] with MOLT-4 leukemia; 82.4% [30 µM] in the assay on SR leukemia; 57% [30 µM] in the assay on RPMI-8226 leukemia; -19.2% [30 µM] (active) with OVCAR-8 ovarian. For the same molecule, the growth with OVCAR-5 ovarian was 71.2% [30 µM]; with OVCAR-4 ovarian it was 9.71% [30 µM] (active); in the assay with SK-OV-3 ovarian, 62.2% [30 µM]; with IGROV1 ovarian, 42.2% [30 µM]; with HS 578T breast, 14.3% [30 µM]; in the assay on NCI/ADR-RES ovarian, 47.3% [30 µM].
For `COc1ccc(C(=O)COc2ccc(/C=C3\Oc4ccc(OC)cc4C3=O)cc2)cc1`, the growth with SK-MEL-2 melanoma was 86.4%; in the assay on EKVX NSCLC it was 99.4%; in the assay on SN12C renal, 101%; in the assay on TK-10 renal it was 119%; in the assay with ACHN renal, 105%; in the assay on CAKI-1 renal, 98.3%. Also, the growth in the assay on A498 renal is 98.9%; in the assay with CCRF-CEM leukemia it was 72.6%; in the assay on MOLT-4 leukemia, 83.6%; with RPMI-8226 leukemia, 80.5%; in the assay on OVCAR-8 ovarian, 88%; with OVCAR-5 ovarian it was 117%. Besides, the growth in the assay with OVCAR-4 ovarian is 115%; in the assay with SK-OV-3 ovarian, 102%; with OVCAR-3 ovarian it was 103%; with HS 578T breast, 97.3%; in the assay on NCI/ADR-RES ovarian it was 109%.
Take `CC(=O)OC[C@H]1O[C@H](OC(C)=O)[C@H](NC(=O)/C=C/CCl)[C@@H](OC(C)=O)[C@@H]1OC(C)=O`: the growth in the assay with SK-MEL-2 melanoma was 66.6%; in the assay with EKVX NSCLC, 94.9%; with UO-31 renal, 103%; in the assay on TK-10 renal, 75%; with ACHN renal, 77.1%; in the assay on CAKI-1 renal it was 101%. Moreover, the growth with A498 renal is 104%; in the assay on CCRF-CEM leukemia, 24.6%; in the assay on MOLT-4 leukemia it was 81.9%; in the assay with SR leukemia it was 44.5%; in the assay with RPMI-8226 leukemia it was 71.7%; with OVCAR-8 ovarian, 81.6%. In addition, the growth is 84.5% in the assay with OVCAR-5 ovarian; 68.2% in the assay on OVCAR-4 ovarian; 57.2% in the assay with SK-OV-3 ovarian; 93.9% with IGROV1 ovarian; 30.6% in the assay on OVCAR-3 ovarian; 92% in the assay on HS 578T breast. Also, the growth with NCI/ADR-RES ovarian is 90.7%.
